Assay [1] can be described thus: qHTS assay to identify small molecule antagonists of the thyroid receptor (TR) signaling pathway - cell viability counter screen (AID 743064). Note: nearly all actives have a fitted effect of over 50% in size. Note: potency is the fitted concentration of half-maximal effect. The method in brief: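 Rat GH3 pituitary tumor cells stably expressing two TR response elements driving luciferase were plated, rested 4 h, then dosed with library compounds and T3 (1 nM final). After 23.5 h at 37 °C, CellTiter-Fluor was added for 30 min and fluorescence recorded.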
Background: In qHTS, concentration-response curves come from the screen itself.

Assay [2] concerns thyroid hormone receptor (rat, GH3 cells). The experiment in a line: qHTS assay to identify small molecule agonists of the thyroid receptor (TR) signaling pathway (AID 743066; calls by dose curve).
The target in assay [3] is Estrogen receptor (Homo sapiens) (UniProt P03372). Kind of assay: qHTS assay to identify small molecule antagonists of the estrogen receptor alpha (ER-alpha) signaling pathway (AID 743069; active = well fitted curve in the direction sought with a large enough effect in the signal ratio in the repeat runs, not every such curve was filed as active; inconclusive = weak or mixed curves, or effect the other way; inactive = no such curve, though single readings can be large or run the other way; the % refers to the signal ratio). In a few lines:
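HEK293 ER-alpha-UAS-bla GripTite cells, held overnight in 2% charcoal-stripped FBS, 5,000 cells/well, preincubated 4 h, then compound plus 17beta-estradiol for 18 h at 37C. Beta-lactamase read by LiveBLAzer B/G FRET substrate, 2 h at room temperature.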

A short description of assay [4]: qHTS assay to identify small molecule antagonists of the estrogen receptor alpha (ER-alpha) signaling pathway - cell viability counter screen (AID 743074; calls by dose curve;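 note: HEK293 cells carrying ER-alpha-UAS-bla reporter stimulated with 17beta-estradiol; nearly all actives have a fitted effect of over 45% in size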; note: potency is the fitted concentration of half-maximal effect).
Assay [5] addresses Estrogen receptor (Homo sapiens) (UniProt P03372). Kind of assay: qHTS assay to identify small molecule agonists of the estrogen receptor alpha (ER-alpha) signaling pathway (AID 743075; calls by dose curve; note: potency is the fitted concentration of half-maximal effect).
Assay [6] has the same target. The experiment in a line: qHTS assay to identify small molecule agonists of the estrogen receptor alpha (ER-alpha) signaling pathway using the BG1 cell line (AID 743079). Note: nearly all actives have a fitted effect of over 20% in size. Note: potency is the fitted concentration of half-maximal effect.
Assay [7] can be described thus: qHTS assay to identify small molecule antagonists of the estrogen receptor alpha (ER-alpha) signaling pathway using the BG1 cell line (AID 743080; calls by dose curve;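 note: BG1 cells stimulated with 17beta-estradiol alongside compound; nearly all actives have a fitted effect of over 25% in size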; note: potency is the fitted concentration of half-maximal effect). In a few lines:
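Endogenous full-length ER-alpha in BG1-Luc-4E2 cells drives a stably integrated 4×ERE luciferase gene; compounds were tested against 17beta-estradiol over 21.5 h, with luminescence and multiplexed viability fluorescence recorded.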

Assay [8] can be described thus: qHTS assay to identify small molecule antagonists of the estrogen receptor alpha (ER-alpha) signaling pathway using the BG1 cell line - cell viability counter screen (AID 743081).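 Note: compound given together with 17beta-estradiol as the ER stimulus; nearly all actives have a fitted effect of over 45% in size.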 Note: potency is the fitted concentration of half-maximal effect.
Another assay deals with Aromatase (Homo sapiens) (UniProt P11511). Kind of assay: qHTS assay to identify aromatase inhibitors (AID 743083). Note: nearly all actives have a fitted effect of over 55% in size. Note: potency is the fitted concentration of half-maximal effect.
Chain of Aromatase (Homo sapiens) (P11511 whole entry, looked up): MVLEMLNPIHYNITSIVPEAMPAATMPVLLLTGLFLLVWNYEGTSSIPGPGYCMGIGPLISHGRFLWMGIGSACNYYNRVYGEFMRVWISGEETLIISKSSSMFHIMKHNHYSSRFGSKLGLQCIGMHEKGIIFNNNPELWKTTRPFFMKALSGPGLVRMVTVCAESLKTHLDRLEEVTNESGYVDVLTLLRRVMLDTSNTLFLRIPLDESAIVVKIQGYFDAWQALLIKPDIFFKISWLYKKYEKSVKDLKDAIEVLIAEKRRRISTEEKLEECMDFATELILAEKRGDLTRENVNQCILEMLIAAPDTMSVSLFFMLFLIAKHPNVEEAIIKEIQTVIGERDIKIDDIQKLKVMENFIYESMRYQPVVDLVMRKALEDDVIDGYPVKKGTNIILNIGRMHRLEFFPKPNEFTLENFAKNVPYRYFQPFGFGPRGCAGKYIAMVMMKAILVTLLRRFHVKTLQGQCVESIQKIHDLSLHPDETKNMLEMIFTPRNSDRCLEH
A short description of assay [9]: qHTS assay to identify aromatase inhibitors - cell viability counter screen (AID 743084).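 Note: cells stimulated with testosterone during compound exposure; nearly all actives have a fitted effect of over 55% in size.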 Note: potency is the fitted concentration of half-maximal effect.
For assay [10], the target named is Aryl hydrocarbon receptor (Homo sapiens) (UniProt P35869). The experiment in a line: qHTS assay to identify small molecule that activate the aryl hydrocarbon receptor (AhR) signaling pathway (AID 743085).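 For activation: HG2L7.5c1 human HepG2 liver cells with stably integrated DRE-driven firefly reporter; series mostly up to about 70 µM.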 Note: nearly all actives have a fitted effect of over 15% in size. Note: potency is the fitted concentration of half-maximal effect. In a few lines:
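Compounds were tested in HepG2 hepatocellular carcinoma cells harbouring a stably integrated luciferase gene under control of 20 DREs. Increased reporter signal after 24 h treatment at 37C was taken as AhR activation.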

Assay [11] can be described thus: qHTS assay to identify small molecule that activate the aryl hydrocarbon receptor (AhR) signaling pathway - cell viability counter screen (AID 743086). Note: nearly all actives have a fitted effect of over 45% in size. Note: potency is the fitted concentration of half-maximal effect. In a few lines: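 HepG2-AhR-luc (HG2L7.5c1) cells, 4000/well, treated 24 h at 37 C with compound; viability measured as CellTiter-Fluor fluorescence after 30 min in the same wells as the luciferase read.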
The target of assay [12] is Peroxisome proliferator-activated receptor gamma (Homo sapiens) (UniProt P37231). Kind of assay: qHTS assay to identify small molecule agonists of the peroxisome proliferator-activated receptor gamma (PPARg) signaling pathway (AID 743094; active = well fitted activation curve with a large enough effect in the signal ratio in the repeat runs, not every such curve was filed as active; inconclusive = weak or mixed curves, or effect the other way; inactive = no such curve, though single readings can be large or run the other way; the % refers to the signal ratio). In a few lines:
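GeneBLAzer PPARg UAS-bla HEK293H cells carrying a stably integrated beta-lactamase reporter were pre-incubated 5 h at 37C, then exposed to compounds in DMSO for 17 h at 37C; LiveBLAzer B/G FRET substrate was added for 1 h at room temperature and fluorescence read.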

Assay [13] can be described thus: qHTS assay to identify small molecule antagonists of the peroxisome proliferator-activated receptor gamma (PPARg) signaling pathway - cell viability counter screen (AID 743194). Note: nearly all actives have a fitted effect of over 55% in size. Note: potency is the fitted concentration of half-maximal effect. The method in brief:
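Cytotoxicity counter screen in PPARg-bla HEK293H cells, same wells as reporter assay. Compounds plus 50 nM rosiglitazone (final) for 17 h at 37 C, then viability read by CellTiter-Glo luminescence.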

Assay [14] is described as follows: qHTS assay for small molecule agonists of the antioxidant response element (ARE) signaling pathway (AID 743202; active = well fitted activation curve with a large enough effect in the signal ratio in the repeat runs, not every such curve was filed as active; inconclusive = weak or mixed curves, or effect the other way; inactive = no such curve, though single readings can be large or run the other way; the % refers to the signal ratio; note: potency is the fitted concentration of half-maximal effect). The method in brief: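 ARE-bla HepG2 cells (beta-lactamase reporter under the antioxidant response element), plated 5 hours, then exposed to compounds 16 hours at 37 C. LiveBLAzer B/G FRET substrate added for 2 hours at room temperature; fluorescence intensity read.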

Assay [15] in a line: qHTS assay for small molecule activators of the heat shock response signaling pathway - cell viability counter screen (AID 743209). Note: nearly all actives have a fitted effect of over 50% in size. Note: potency is the fitted concentration of half-maximal effect. The method in brief:
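CellSensor HSE-bla HeLa cells, plated overnight at 37 C/5% CO2, were exposed to compounds in DMSO for 5 h at 37 C. Viability was then read in the same wells by CellTiter-Glo luminescence after 30 min at room temperature.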

A short description of assay [16]: qHTS assay for small molecule agonists of the antioxidant response element (ARE) signaling pathway - cell viability counter screen (AID 743203; calls by dose curve; note: nearly all actives have a fitted effect of over 55% in size; note: potency is the fitted concentration of half-maximal effect). In a few lines: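 CellSensor ARE-bla HepG2 cells, 2,000 per well, rested 5 hrs at 37C/5% CO2, then exposed to compound in DMSO for 16 hrs; viability read as CellTiter-Glo luminescence after 30 min at room temperature, in the reporter wells.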

A short description of assay [17]: qHTS assay to identify small molecule antagonists of the thyroid receptor (TR) signaling pathway (AID 743065). In a few lines:
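GH3.TRE-Luc rat pituitary cells (two TREs driving luciferase) were dosed with compound, then stimulated with 1 nM T3 (final) for 23.5 h at 37 C. ONE-Glo luminescence was the read-out, with CellTiter-Fluor fluorescence as the cytotoxicity counter-screen.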

In assay [18] the target is Peroxisome proliferator-activated receptor gamma (Homo sapiens) (UniProt P37231). Kind of assay: qHTS assay to identify small molecule antagonists of the peroxisome proliferator-activated receptor gamma (PPARg) signaling pathway (AID 743191; calls by dose curve; note: series mostly up to about 63 µM; nearly all actives have a fitted effect of over 30% in size). In a few lines:
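GeneBLAzer PPARg UAS-bla HEK293H cells, 5 h post-plating, exposed to compounds 17 h at 37C. LiveBLAzer B/G FRET substrate added for 1 h at room temperature; beta-lactamase reporter read by fluorescence intensity.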

The nature of assay [19]: qHTS assay for small molecule activators of the heat shock response signaling pathway (AID 743210; active = well fitted activation curve with a large enough effect in the signal ratio in the repeat runs, with a control signal flat, not every such curve was filed as active; inconclusive = weak or mixed curves; the % refers to the signal ratio; note: series mostly up to about 63 µM). The method in brief:
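HSE-bla HeLa cells (beta-lactamase reporter under heat shock response elements), plated overnight, then exposed to compounds 5 h at 37 C; LiveBLAzer B/G FRET substrate added, 2.5 h at room temperature, fluorescence intensity read.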

Several values for one entry are separate records, joined by “and”; a condition that tells them apart may be missing. Identical values can stand only once. The source holds several records for some structures; these can differ, active in one and inactive in another. Activity calls are given as the source filed them. Unless noted, calls come from the whole dose curve; as a rule, active = well fitted curve in the direction sought with a large enough effect in the repeat runs; inconclusive = weak or mixed curves; inactive = no such curve, though single readings can be large; an effect the other way counts as inactive or inconclusive.

This note sets out measurements from PubChem BioAssay (Tox21).

Chain of Estrogen receptor (Homo sapiens) (P03372 whole entry, looked up): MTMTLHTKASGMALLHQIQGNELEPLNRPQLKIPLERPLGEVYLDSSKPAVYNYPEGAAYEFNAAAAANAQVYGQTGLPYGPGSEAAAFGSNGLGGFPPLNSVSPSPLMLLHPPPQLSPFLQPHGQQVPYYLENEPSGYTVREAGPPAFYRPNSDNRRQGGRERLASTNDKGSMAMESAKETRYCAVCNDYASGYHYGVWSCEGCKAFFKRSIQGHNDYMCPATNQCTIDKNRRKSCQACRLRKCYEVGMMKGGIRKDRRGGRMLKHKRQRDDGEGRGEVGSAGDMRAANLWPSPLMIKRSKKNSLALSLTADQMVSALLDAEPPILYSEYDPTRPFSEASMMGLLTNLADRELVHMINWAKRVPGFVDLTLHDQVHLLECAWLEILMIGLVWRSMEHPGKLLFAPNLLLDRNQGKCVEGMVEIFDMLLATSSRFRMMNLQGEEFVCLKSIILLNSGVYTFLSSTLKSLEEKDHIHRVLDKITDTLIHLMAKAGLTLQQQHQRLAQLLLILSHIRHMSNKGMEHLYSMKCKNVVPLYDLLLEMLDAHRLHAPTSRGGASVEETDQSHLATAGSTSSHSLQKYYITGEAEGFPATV
Chain of Aryl hydrocarbon receptor (Homo sapiens) (P35869 whole entry, looked up): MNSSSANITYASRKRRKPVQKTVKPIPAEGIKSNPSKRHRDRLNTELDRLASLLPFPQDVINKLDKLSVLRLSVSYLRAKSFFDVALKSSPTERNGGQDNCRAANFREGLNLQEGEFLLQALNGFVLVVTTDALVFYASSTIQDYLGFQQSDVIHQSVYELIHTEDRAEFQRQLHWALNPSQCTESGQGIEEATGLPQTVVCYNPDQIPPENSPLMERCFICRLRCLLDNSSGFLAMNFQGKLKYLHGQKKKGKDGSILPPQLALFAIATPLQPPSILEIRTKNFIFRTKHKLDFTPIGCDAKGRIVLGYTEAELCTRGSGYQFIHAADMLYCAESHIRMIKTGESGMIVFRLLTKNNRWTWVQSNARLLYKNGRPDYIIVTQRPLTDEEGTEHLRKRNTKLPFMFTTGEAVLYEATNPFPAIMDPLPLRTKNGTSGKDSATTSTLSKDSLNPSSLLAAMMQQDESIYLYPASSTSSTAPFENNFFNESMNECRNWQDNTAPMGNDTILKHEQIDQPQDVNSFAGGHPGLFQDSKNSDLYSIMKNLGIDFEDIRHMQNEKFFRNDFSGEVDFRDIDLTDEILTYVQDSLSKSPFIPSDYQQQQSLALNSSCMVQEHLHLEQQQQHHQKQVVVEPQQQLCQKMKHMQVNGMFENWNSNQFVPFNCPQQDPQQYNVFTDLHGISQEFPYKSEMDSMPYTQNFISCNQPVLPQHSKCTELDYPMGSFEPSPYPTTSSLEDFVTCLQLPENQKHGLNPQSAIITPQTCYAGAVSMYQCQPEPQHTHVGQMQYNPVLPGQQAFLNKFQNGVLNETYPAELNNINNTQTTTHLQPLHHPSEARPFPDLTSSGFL
Chain of Peroxisome proliferator-activated receptor gamma (Homo sapiens) (P37231 whole entry, looked up): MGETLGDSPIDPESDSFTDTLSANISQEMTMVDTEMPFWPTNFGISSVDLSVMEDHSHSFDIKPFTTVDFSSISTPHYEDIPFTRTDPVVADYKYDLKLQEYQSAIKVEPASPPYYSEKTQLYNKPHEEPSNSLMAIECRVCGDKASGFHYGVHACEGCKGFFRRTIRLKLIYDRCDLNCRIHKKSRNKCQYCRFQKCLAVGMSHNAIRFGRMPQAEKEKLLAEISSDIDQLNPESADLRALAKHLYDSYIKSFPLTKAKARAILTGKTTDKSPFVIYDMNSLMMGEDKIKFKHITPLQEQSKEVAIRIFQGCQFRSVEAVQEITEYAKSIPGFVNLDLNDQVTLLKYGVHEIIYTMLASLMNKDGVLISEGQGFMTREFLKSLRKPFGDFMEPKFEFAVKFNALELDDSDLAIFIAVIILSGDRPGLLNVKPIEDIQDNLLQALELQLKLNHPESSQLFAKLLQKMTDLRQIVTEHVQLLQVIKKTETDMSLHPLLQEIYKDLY

In the case of `CCCCC/C=C\C/C=C\CCCCCCCC(=O)O`, the Potency entry in assay [1], in assay [3], in assay [4], in [5], in assay [6] and in assay [7] was “inactive” throughout. Moreover, the Potency entry (in assay [8]; with Aromatase (Homo sapiens); in assay [9]; in assay [10]; in assay [11]; in [12]) was “inactive” each time. Moreover, the Potency entry in assay [13] is “inactive”. Further, in assay [2], the compound was classed as inactive. For the same compound, the Potency in assay [14] is 61.1 µM (active); in [15] it was 42.9 µM (active).
`O=C(O)c1cc(O)c2ccccc2c1O`: the Potency in [1] is 9.69 µM (active); with Aromatase (Homo sapiens), 9.69 µM (active); in assay [9], 15.4 µM (active); in assay [10], 4.86 µM (active); in assay [11], 54.5 µM (active); in [13] it was 49 µM (active). The Potency in [16] is 30.6 µM (active); in assay [15], 21.9 µM (active). Further, in assay [2], the result was inactive. The Potency entry in assay [4], in assay [5] and in [12] was “inactive” throughout.
In the case of `COc1cccc2c1C(=O)c1c(O)c3c(c(O)c1C2=O)C[C@@](O)(C(C)=O)C[C@@H]3O[C@H]1C[C@H](N)[C@H](O)[C@H](C)O1`, the Potency was 1.06 µM (active) and 218 nM (active) in [1]; 596 nM (active) and 154 nM (active) in [17]; 21.1 µM (active) and 27.5 µM (active) in [8]; 3.76 µM (active) and 615 nM (active) with Aromatase (Homo sapiens); 10.6 µM (active) and 8.69 µM (active) in [9]; 2.45 µM (active) in assay [10]. The Potency is 5.96 µM (active) and 24.5 µM (active) in [11]; 34.9 µM (active) and 33.5 µM (active) in assay [13]. Also, in assay [4], the Potency entry is “inactive”.
On to `C#CC1(O)CC[C@H]2[C@@H]3CCC4=CCCC[C@@H]4[C@H]3CC[C@@]21C` (some centres undefined), for which the Potency in [1] is 30.6 µM (active); in [17], 30.6 µM (active); in assay [5] it was 57.4 nM [inconclusive] (active) and 77.6 nM [inconclusive] (active); in assay [6], 40.3 nM (active) and 21.7 nM (active); with Aromatase (Homo sapiens) it was “inactive and 61.1 µM (active)”; in assay [9] it was “inactive and 54.5 µM (active)”. The Potency is 18.8 µM (active) in assay [13]; 61.1 µM (active) and 13.3 µM (active) in [16]; 11.9 µM (active) in [15]. Also, the Potency entry in [3], in [4], in assay [7], in assay [8], in assay [10] and in assay [11] was “inactive” throughout. For the same compound, the Potency entry in assay [12] was “inactive”.
With `COc1cc(S(=O)(=O)O)c(C)cc1N=Nc1c(O)ccc2cc(S(=O)(=O)O)ccc12`, the Potency is 30.6 µM (active) in assay [1], 30.6 µM (active) in assay [8], 8.63 µM (active) in [9] and 9.69 µM (active) in assay [11]. Also, in assay [2], the result was inactive. Also, the Potency result in assay [3], in assay [4], in assay [5], in assay [10], in [12] and in assay [18] was “inactive” each time. Further, the Potency entry in [13], in [14], in [16], in assay [15] and in assay [19] was “inactive” in each case.
Turning to `OCCN1CCN(CCCN2c3ccccc3Sc3ccc(C(F)(F)F)cc32)CC1`, the Potency in [1] is 6.68 µM (active); in assay [17], 6.68 µM (active); in [16] it was 29.8 µM (active). Further, the Potency result in [3], in assay [4], in [5], in assay [6], in assay [7] and in assay [8] was “inactive” each time. For the same compound, the Potency result in [10], in [15] and in [19] was “inactive” each time.
Take `CCCCCCCCCCCCOCCOCCOCCOCCOCCOCCOCCOCCOCCO`: the Potency is 9.44 µM (active) in assay [1]; 8.41 µM (active) in assay [17]; 10.7 µM (active) in assay [4]; 5.96 µM (active) in assay [7]; 23.7 µM (active) in assay [8]; 10.6 µM (active) with Aromatase (Homo sapiens). Besides, the Potency in assay [15] was 29.8 µM (active). In addition, the Potency entry in assay [5] and in [9] was “inactive” in each case.
Turning to `c1ccc(C(O[C@@H]2CCCN(CCc3ccc4c(c3)OCO4)C2)c2ccccc2)cc1`, the Potency is 24.3 µM (active) in assay [1], 30.6 µM (active) in [17] and 61.1 µM (active) in [16]. Also, the Potency result in assay [3], in [5], in assay [8], in [11], in assay [13] and in assay [15] was “inactive” each time.
